Source: PubChem (The Scripps Research Institute Molecular Screening Center)
MITF primary = MITF inhibitors, primary screen, biochemical, AlphaScreen, human | Microphthalmia-associated transcription factor (Homo sapiens), O75030 | inhibition, % at 2.6 µM | AlphaScreen MITF homodimerization, bead proximity signal | 650,000 tested, 0.91% active; in the data active = inhibition above about 50%;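 also: 0% = vehicle wells with protein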
GPR151 activ = activators of human GPR151, primary screen, cell-based, PathHunter beta-arrestin, luminescence; G-protein coupled receptor 151 (Homo sapiens), Q8TDV0; PathHunter beta-arrestin GPR151 cells; activation, % at 11.2 µM; 650,000 tested, 1% active; AID 1508602, 2020; in the data active = activation above about 4.9%;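 also: 0% = median of compound wells and 100% = cells with positive control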
Target sequence (Q8TDV0 whole entry, looked up): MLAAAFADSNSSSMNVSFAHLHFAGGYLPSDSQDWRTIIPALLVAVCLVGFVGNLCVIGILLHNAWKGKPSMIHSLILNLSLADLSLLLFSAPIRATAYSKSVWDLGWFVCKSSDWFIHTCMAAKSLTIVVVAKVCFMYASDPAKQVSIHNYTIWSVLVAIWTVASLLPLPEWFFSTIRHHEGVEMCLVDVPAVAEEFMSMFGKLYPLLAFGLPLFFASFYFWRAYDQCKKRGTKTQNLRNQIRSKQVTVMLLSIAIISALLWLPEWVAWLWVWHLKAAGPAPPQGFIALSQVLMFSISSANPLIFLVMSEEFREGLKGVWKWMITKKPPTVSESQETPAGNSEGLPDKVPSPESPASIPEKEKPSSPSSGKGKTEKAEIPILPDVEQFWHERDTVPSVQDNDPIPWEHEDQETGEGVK
TEAD-YAP inh = TEAD-YAP interaction inhibition, primary screen, TEAD-YAP interaction inhibitor project, luminescence, HEK-TIYL cells. 640,000 tested, 1.4% active. inhibition, % at 9.12 µM. TEAD-Gal4/YAP UAS-luciferase luminescence; in the data active = inhibition above about 32%;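 also: 0% = median of test compound wells and 100% = reference inhibitor wells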
FBW7 activator = FBW7 E3 ligase activators, primary screen, biochemical, AlphaScreen, human; AlphaScreen FBW7–phospho-cyclin E peptide binding, activator screen; normalized activity (activation), % at 26.1 µM; 650,000 tested, 0.13% active; in the data active = normalized activity above about 1.9%;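 also: purified mutant Fbw7 with reduced substrate affinity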
GPR151 confirm = GPR151 activators, triplicate retest, confirmation, cell-based, PathHunter beta-arrestin, luminescence | shares compounds with GPR151 activ | GPR151 PathHunter beta-arrestin cells, 90 min; % of EA-reagent control over plate median | activation, % at 11.2 µM | 6,700 tested, under 10 active | AID 1508609, 2020;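 active = mean percent activation across replicates above the confirmation screen cutoff of 4.91%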
GPR119 counter = GPR119 activators in beta-arrestin cells, counter-screen for GPR151 activator project, cell-based, PathHunter beta-arrestin, luminescence, triplicate; shares compounds with GPR151 activ; 90 min; 0 = compound-well median, 100 = enzyme-acceptor control; activation, % at 11.2 µM; 6,700 tested, 0.3% active;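 active = mean percent activation in the counterscreen above 29.09%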;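 also: counterscreen on off-target GPR119 to flag nonselective hits from the GPR151 activator screen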
Active calls of the source: *; . = not tested or not shown. A selection: hits, their analogues and other compounds. The true share with any hit is near 3.4%.

SMILES | MITF primary | GPR151 activ | TEAD-YAP inh | FBW7 activator | GPR151 confirm | GPR119 counter
Cc1cc(Cl)ccc1NC(=O)CN1CCN(CCN=CC2=C(O)CC(c3ccc(Cl)cc3)CC2=O)CC1 (stereo not drawn) | 16 | -1 | 22 | 1 | . | .
CCOC(=O)C1CCCN(C(=O)/C(C)=C\c2ccccc2)C1 (stereo not drawn) | 2 | 5.3* | -1 | 0 | 0 | -7
O=C(CSc1nc2ncccc2[nH]1)Nc1ccc(Cl)c(F)c1 | -2 | 0 | 2 | 0 | . | .
CNC(=O)/C(C#N)=C/c1ccc(-c2ccc(Br)cc2)o1 | 4 | -1 | -62 | 0 | . | .
COc1ccc(/C=C(/NC(=O)c2ccc(Cl)cc2Cl)C(=O)N(C)C)cc1 | 17 | -1 | -1 | 0 | . | .
CS(=O)(=O)N(CC(=O)N1CCN(c2ccc(F)cc2)CC1)c1ccc(Cl)cc1 | 6 | 5.6* | -2 | 0 | 0 | -3
CCn1cc(Br)c(C(=O)Nc2cccc(F)c2)n1 | 7 | -1 | -22 | 0 | . | .
CCN(CC)C(=O)Cn1cnc2sc(C(=O)Nc3cc(C)ccc3OC)c(C)c2c1=O | -3 | 4.9* | -3 | 0 | 2 | 5
CC(=O)Nc1ccc(Nc2cc(C)nc(Nc3ccc(C(F)(F)F)cc3)n2)cc1 | 2 | 5.3* | 16 | 0 | 0 | 12
COc1cccc(/C=N\N=c2\sc3ccccc3n2C)c1OC | 19 | 0 | -47 | 0 | . | .
COc1ccc(Cl)cc1NC(=O)CSc1nc(N)cc(N)n1 | 0 | 0 | -8 | 0 | . | .
COc1ccc(CCNS(=O)(=O)c2ccc(S(=O)(=O)N3CCOCC3)cc2)cc1 | 5 | 5.6* | 5 | 0 | 1 | 2
COc1ccc(Br)cc1CN1CCN(Cc2c[nH]c3ccccc23)CC1 | 30 | 1 | 13 | 0 | . | .
O=C(c1cccc(C(=O)N2CCN(Cc3ccccc3)CC2)c1)N1CCN(Cc2ccccc2)CC1 | -4 | -1 | 16 | 0 | . | .
CC(C)N(CCNc1nc(N2CCC(N3CCOCC3)CC2)nc2c1ncn2C1CCCCC1)C(C)C | 10 | 14* | 3 | 0 | 1 | 6
O=C(CCS(=O)(=O)c1ccc2c(c1)OCC(=O)N2)Nc1ccc(OC(F)(F)F)cc1 | 10 | 7.1* | 0 | 0 | -1 | -10
O=[N+]([O-])c1ccc(NC2CCCCC2)nc1 | 0 | -1 | -3 | 0 | . | .
CCOc1ccc(/C=c2\sc3nc(=O)c(C)nn3c2=O)cc1OC | 8 | 0 | 16 | 0 | . | .
COC(=O)[C@H](Cc1ccccc1)NC(=O)c1cc(COc2c(F)cccc2F)on1 | 13 | 5.6* | -31 | 0 | 1 | -5
CCOC(=O)N1CCc2c(sc(NC(=O)c3ccc(C)cc3)c2C(N)=O)C1 | -5 | -2 | -3 | 0 | . | .
CCCN1CCC(N(C2CC2)S(=O)(=O)c2ccc(C)cc2)CC1 | -1 | 3 | 5 | 0 | . | .
O=C(NC(NC(=O)c1ccccc1F)c1ccc2c(c1)OCO2)c1ccccc1F | -3 | 11* | 1 | 0 | 1 | 0
CC(C)(C)NC(=O)Cn1cc(S(=O)(=O)Cc2ccc(F)cc2)c2ccccc21 | 12 | 5.3* | 5 | 0 | 1 | 4
CC1C2NC(=S)NC1(C)Oc1ccccc12 (stereo not drawn) | 8 | 7.4* | 1 | 0 | 0 | 9
COc1cc(/C=N/Nc2ccc3nnc(C)n3n2)ccc1O | 24 | 8.9* | 1 | 0 | 0 | 11
SMILES | MITF primary | GPR151 activ | TEAD-YAP inh | FBW7 activator | GPR151 confirm | GPR119 counter
COc1ccc2cc(C(=O)Nc3ccccc3C)c(=N)oc2c1 | 11 | 5.0* | -40 | 0 | 0 | -7
Cc1ccc(-c2c(N3CC(=O)N(CCc4ccccc4)C(=O)C3)c(=O)c2=O)cc1 | -4 | 6.5* | -15 | 0 | 0 | 4
CCN1/C(=C2/SC(=S)NC2=O)Sc2ccc(OC)cc21 | -3 | 1 | 3 | 0 | . | .
COc1ccc(C(=O)Oc2cccc([N+](=O)[O-])c2)cc1Br | -1 | 0 | -8 | 0 | . | .
CC(=O)CC(=O)Nc1cc([N+](=O)[O-])ccc1C | 6 | 0 | -6 | 0 | . | .
CCC(=O)Nc1sc2c(c1C(=O)Nc1ccc(OC)cc1)CCC(C(C)(C)C)C2 (stereo not drawn) | 1 | 8.8* | -1 | 0 | -2 | -11
CN(c1ccccc1)S(=O)(=O)c1ccc(C(=O)Nc2ccc(-c3nc4ccccc4[nH]3)cc2)cc1 | 7 | 1 | -6 | 1 | . | .
CCCOc1ccccc1NC(=O)COc1ccc(C#N)cc1 | 5 | 12* | 5 | 0 | 0 | 3
O=C1OC(/C=C/c2ccc([N+](=O)[O-])cc2)=NC/1=C/c1ccco1 | 17 | 0 | 11 | 0 | . | .
Cc1csc(CN(C)C(=O)CC2C(=O)NCCN2CCC(C)C)n1 (stereo not drawn) | 14 | 1 | 11 | 0 | . | .
Cc1ccc(C2CC(=O)n3nc(N)nc3N2)cc1 (stereo not drawn) | 14 | 5.9* | -1 | 0 | 0 | 5
COc1cc(C)cc(CN2CCN(Cc3ccc4c(c3)OCO4)CC2)c1O | 0 | 5.3* | -11 | 0 | 0 | 7
COc1ccccc1CCN1C(=O)CCC1CCNCCOc1ccccc1 (stereo not drawn) | -3 | 7.1* | -16 | 0 | 0 | 9
CCCn1cnc2sc(C(=O)Nc3ccccc3OC)c(C)c2c1=O | 0 | 11* | -8 | 0 | -1 | -12
CN1CCN(C(=O)c2ccc(-c3nc(NCc4nc5ccccc5[nH]4)c4ncn(C5CCCCC5)c4n3)cc2)CC1 | 15 | 0 | 5 | 0 | . | .
CCOC(=O)c1ccccc1NC(=O)CN(c1ccc(Cl)c(Cl)c1)S(C)(=O)=O | 21 | 18* | 6 | 0 | -1 | -14
O=C(O)CNC(=O)/C(=C/c1ccccc1)NC(=O)c1ccc(Br)cc1 | 11 | -1 | 8 | 1 | . | .
COc1ccc(-n2nc3c(c2NC(=O)c2cccc(OC)c2)CSC3)cc1 | 0 | 6.1* | 12 | 0 | 0 | 6
Cc1oc(-c2ccccc2)nc1C(=O)O | -6 | 5.0* | 2 | 0 | 1 | -2
O=C(NCC1Cc2cccc(-c3ccncc3)c2O1)c1cccc(Cn2cccn2)c1 (stereo not drawn) | -3 | 9.0* | 2 | 0 | 0 | 8
COc1ccc(OC)c(C2NC(C(=O)O)C3C(=O)N(c4ccccc4)C(=O)C23)c1 (stereo not drawn) | -7 | 5.2* | -9 | 0 | 0 | 7
C/C(CC(=O)Nc1ccccc1Cl)=N\NC(=O)c1ccncc1 | -2 | 9.1* | 9 | 0 | -1 | -10
O=C(Oc1coc(CSc2ncccn2)cc1=O)C1CC(=O)N(c2ccc(F)cc2)C1 (stereo not drawn) | 16 | 0 | 4 | 0 | . | .
